Records with an inconclusive call do not appear. Activity calls are given as the source filed them. The call rests on the fitted dose curve; in most records, active means well fitted curve in either direction with a large enough effect; inconclusive means small, poorly fitted or top-dose-only effect; inactive means no such curve, though single readings can be large or run the other way. Residues, ends and D or L forms follow the SMILES beside them.
The molecules below were run against Lysosomal alpha-glucosidase (Homo sapiens) (UniProt P10253) (assay: Confirmation of Inhibitors and Activators of Human alpha-Glucosidase From Spleen Homogenate). Conditions: alpha-glucosidase enzyme activity; series mostly up to 60.5 µM.
How it was run: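 Fluorogenic assay using human spleen homogenate (1 ug) as enzyme source with 1 mM 4-methylumbelliferyl-alpha-D-glucopyranoside, pH 5.0 citrate buffer, 40 min at 37 C. 4-MU read (Ex 365/Em 440) after NaOH/glycine stop; AC50 from Hill fits.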
Potency means the concentration at half of the fitted maximal effect.
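Wherever Potency is given: fluorescence of 4-methylumbelliferone released from a fluorogenic glucopyranoside substrate at pH 5.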

Potency, inactive:
CCCCn1c(N)c(NCC)c(=O)[nH]c1=O
O=S(=O)(c1ccccc1)N1CCN(S(=O)(=O)c2ccccc2)CC1
Cc1ccc(S(=O)(=O)N2CCN(C(=O)N(c3ccccc3)c3ccccc3)CC2)cc1
COC(=O)CSc1cc([N+](=O)[O-])ccc1NC(=O)OC
O=C(Nc1nnc(-c2cccc(F)c2)s1)Nc1ccccc1F
N#C/C(=C\c1cc(O)c(O)c(O)c1)C(N)=O
COc1ccc(/C=c2\s/c(=C/C(=O)c3ccc(C)cc3)[nH]c2=O)cc1OC
CC/C(=C(\c1ccccc1)c1ccc(OCCN(C)C)cc1)c1ccccc1
CCCC[C@H](NC(=O)[C@@H]1CCCN1C(=O)[C@H]1CCCN1C(=O)[C@H](Cc1ccccc1)NC(=O)[C@@H](Cc1c[nH]c2ccccc12)NC(=O)[C@H](C)NC(=O)[C@H](CCCN=C(N)N)NC(=O)OC(C)(C)C)C(N)=O (HELM PEPTIDE1{[CC(C)(C)OC(=O)[*:2]].R.A.[dW].F.[dP].P.[Nle].[am]}$$$$V2.0)
C(=C/c1nccc2c1[nH]c1ccccc12)/c1ccc2c(c1)OCO2
CCCN1CNc2c(c(=O)[nH]c(=S)n2-c2ccc(Cl)cc2)C1

Potency, active:
CCCN1CNc2c(c(=O)[nH]c(=S)n2CCc2cc(Cl)cc(Cl)c2)C1 7.94 µM
CCCN1CNc2c(c(=O)[nH]c(=S)n2CCc2ccc3c(c2)OCCO3)C1 15.8 µM
CCCN1CNc2c(c(=O)[nH]c(=S)n2CCc2ccccc2Cl)C1 15.8 µM

— PubChem BioAssay AID2113 (National Center for Advancing Translational Sciences (NCATS), 2009)
